# Source: PubChem
# ELG1 genotoxic = induces genotoxicity in HEK293T cells with luciferase-tagged ELG1; HEK293T ELG1-luciferase reporter, luminescence, 16 h; Potency, µM (highest dose often 46 µM), for the others: at the top dose activity change, positive = activation, most hits filed as activators; hit rate 1.3% among 330,000; AID 504466; further: % of control where 0% means no effect; nearly all actives have a fitted effect of over 60% in size
#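 Genotoxicity was scored as increased ELG1-luciferase reporter signal, measured by ONE-Glo luminescence (30 min, room temperature). Compound or vehicle exposure of the HEK293T reporter cells lasted 16 hr at 37°C.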
# ELG1 DNA repair = inhibitors of ELG1-dependent DNA repair in HEK293T cells | HEK293T ELG1-luciferase reporter, luminescence, 16 h; DNA damage induced by 5-fluorouridine | Potency, µM (titrated, usually from 46.1 µM), without a hit: top-dose activity change, negative = inhibition, actives largely listed as inhibitors | hit rate 2.3% among 330,000; further: on the % scale 0 is the no-effect control and ±100 the full control effect; nearly all actives have a fitted effect of over 55% in size
#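 HEK293T cells expressing luciferase-tagged ELG1 (2,000/well) received 5-Fluorouridine plus compound or DMSO for 16 hr at 37 °C. Luciferase was read by ONE-Glo luminescence after 30 min at room temperature.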
# NPC1 promoter act = activates the NPC1 promoter. Huh7 NPC1 promoter luciferase reporter, 24 h. Potency, µM (top dose mostly 9.22 µM), inactives show top-dose activation, usual class: activators. hit rate 2.4% among 320,000. AID 485313; further: % of control where 0% means no effect; nearly all actives have a fitted effect of over 60% in size
#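 Cells: Huh7 expressing luciferase under the NPC1 promoter, 1500/well. Seeded 2 h, compound added, incubated 24 h at 37 °C. Luciferase reagent, 10 min ambient, then luminescence.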
# FLuc counter = firefly luciferase modulation, counter-screen for miR-21 project; purified FLuc, Km substrates, luminescence inhibition; Potency, µM (series often up to 57.5 µM), without a hit: top-dose activity change, negative = inhibition, actives largely listed as inhibitors; hit rate 6.9% among 360,000; AID 588342;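 further: plate controls were vehicle for no effect and reference inhibitor for full effect; nearly all actives have a fitted effect of over 55% in size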
# Target sequence (P08659 whole entry, looked up): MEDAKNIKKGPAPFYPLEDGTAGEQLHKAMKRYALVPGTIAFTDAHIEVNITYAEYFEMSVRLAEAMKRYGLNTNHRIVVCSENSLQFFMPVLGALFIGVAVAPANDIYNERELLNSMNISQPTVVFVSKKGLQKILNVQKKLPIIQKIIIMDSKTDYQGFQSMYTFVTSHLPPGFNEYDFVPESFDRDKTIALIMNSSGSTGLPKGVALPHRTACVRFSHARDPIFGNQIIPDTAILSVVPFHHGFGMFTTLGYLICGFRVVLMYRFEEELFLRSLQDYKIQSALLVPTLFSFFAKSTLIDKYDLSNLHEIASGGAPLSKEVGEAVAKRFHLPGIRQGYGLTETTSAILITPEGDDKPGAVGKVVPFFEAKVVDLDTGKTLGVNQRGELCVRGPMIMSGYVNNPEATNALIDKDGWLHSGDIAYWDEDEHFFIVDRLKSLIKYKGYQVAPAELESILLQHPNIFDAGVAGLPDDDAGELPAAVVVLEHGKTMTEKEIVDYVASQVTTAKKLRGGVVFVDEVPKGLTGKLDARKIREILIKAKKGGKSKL
#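 Purified P. pyralis luciferase, 10 nM final, with Km-level 10 uM D-luciferin and 10 uM ATP in 50 mM Tris acetate pH 7.5, 10 mM Mg acetate, 0.01% Tween-20, 0.05% BSA; 6-point qHTS titration about 60 µM downward; luminescence read.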
# Rab9 promoter act = activators of Rab9 promoter; Huh7 Rab9 promoter-luciferase reporter, luminescence, 24 h; Potency, µM (series often up to 9.22 µM), for inactives: at the highest dose activation, negative = inhibition, usual class: activators; hit rate 2.8% among 320,000; further: % of control where 0% means no effect; nearly all actives have a fitted effect of over 60% in size
#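 Huh7 cells stably carrying a Rab9 promoter-luciferase reporter, 1500 cells per well in OP-MEM I with 10% FBS, treated with compound 24 hours at 37C. Luciferase activity read by luminescence after 10 minutes with Amplite reagent.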
# SMN2 splice up = increases expression of the SMN2 splice variant | HEK293 SMN2-luciferase splicing reporter, luminescence, 30-36 h | Potency, µM (highest dose often 46.1 µM), without a hit: top-dose activity change, positive = activation, usual class: activators | hit rate 2.8% among 210,000 | AID 1458; further: % of control where 0% means no effect; nearly all actives have a fitted effect of over 55% in size
#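 HEK293 cells carry an SMN2 minigene-luciferase reporter in which exon 7 inclusion puts luciferase in frame. Cells were seeded at 2000 cells/well, attached for 10-12 hours, then exposed to compounds for 30-36 hours at 37C before ONE-Glo luminescence.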
# An asterisk follows results filed as active; u = inconclusive; x = no result shown; [ ] = another dose, or the depositor's remark. Hits are enriched below; roughly 9.3% of the tested compounds scored in any of these assays. The call rests on the fitted dose curve; in most records, active means well fitted curve in the direction sought with a large enough effect; inconclusive means small, poorly fitted or top-dose-only effect, or another doubt; inactive means no such curve, though single readings can be large; an effect the other way counts as inactive or inconclusive. Potency means the concentration at half of the fitted maximal effect.
SMILES,ELG1 genotoxic,ELG1 DNA repair,NPC1 promoter act,FLuc counter,Rab9 promoter act,SMN2 splice up
O=C(c1ccccc1)c1nnc(-c2ccncc2)o1,1%,9%,-3%,9.5µM*,2%,5%
Nc1nn2cc(-c3ccccc3)nc2c2ccccc12,5.2µM*,u,u,1.9µM*,3.2µM*,4.5µM*
c1ccc2cc(Sc3ncnc4c3oc3ccccc34)ccc2c1,1%,0%,u,17µM*,u,-21%
O=c1c(C=NCCCO)c(-c2ccccc2)[nH]n1-c1nc2ccccc2s1,11%,18%,0%,15µM*,-12%,x
CCCCn1c2c(c(=N)c3c1CCC3)CCC2,-15%,1.6µM*,-25%,-8%,-32%,-43%
Cc1cc2c(s1)c1c(C)nn(Cc3ccc(F)cc3)c(=O)c1n2C,x,x,-1%,1%,-5%,x
O=C(Nc1ccccc1)Nc1ccc(F)c([N+](=O)[O-])c1,-6%,-11%,-3%,17µM*,-4%,-47%
COc1cc(/C=C/C(=O)NC(C)C2CC3CCC2C3)cc(OC)c1OC (configuration not stated),8%,21%,0%,-2%,1%,x
NC(=O)c1ccccc1OCc1cccc2ccccc12,-4%,-6%,3%,-19%,5%,x
Cc1ccccc1OCC(=O)Nc1nnc(S(=O)(=O)N(C)c2ccccc2)s1,x,x,x,0.95µM*,x,x
COc1ccccc1Nc1ncnc2c1cnn2-c1cccc(C)c1,1%,u,30%,13µM*,9%,12%
Cc1ccccc1CN1C(=O)C(O)(c2c[nH]c3ccccc23)c2cc(Cl)ccc21 (configuration not stated),x,x,x,5%,x,-5%
COc1ccc(S(=O)(=O)N2CCOC2CNC(=O)C(=O)NCc2ccc(F)cc2)cc1OC (configuration not stated),-1%,12%,-5%,2%,0%,x
Cc1c(C(=O)N/N=C/c2cccs2)nnn1-c1nonc1N,11%,19%,11%,u,10%,x
COc1ccccc1N1CCN(CC2CN3C(=O)N(C)c4ccccc4C3=N2)CC1 (configuration not stated),x,x,x,x,x,-7%
Oc1ccc(-c2nc3ccccc3s2)c(O)c1,u,u,2.8µM*,6µM*,4µM*,x
COc1cc(/C=C2\SC(=S)N(CCC(=O)N3CCCCC3)C2=O)cc(OC)c1OC,-5%,-21%,-18%,0%,-4%,x
Cc1ccc(C(=O)NCCc2csc(-c3cccnc3)n2)cc1,u,u,20%,5.4µM*,u,u
COc1ccc(C(=O)n2cc(C(=O)c3cc(C)ccc3O)cn2)cc1OC,-3%,23µM*,2%,-3%,-1%,-4%
COc1ccc(/C=C/C(=O)Nc2sc(C)c(C)c2C(=O)O)cc1,x,x,x,1.3µM*,x,1%
C=CCN(C(=O)Cc1cccs1)c1nc(-c2ccc(S(C)(=O)=O)cc2)cs1,0%,u,u,17µM*,u,x
Cc1ccc2oc(-c3ccc(NC(=O)CC(C)C)cc3)nc2c1,2.3µM*,u,0.28µM*,0.76µM*,u,u
COc1ccccc1N1CCN(C(=O)Nc2ccc([N+](=O)[O-])cc2)CC1,-4%,15µM*,2%,0%,-1%,5%
Cn1c(-c2cccc(Br)c2)n[nH]c1=O,9%,u,2%,-1%,-5%,-1%
COc1ccc(C(=O)NNC(=O)Nc2ccc(Cl)cc2)cc1,u,u,u,-14%,17%,6%
O=C(c1ccc(F)cc1F)N1CCN(c2ccccn2)CC1,-4%,-1%,-2%,-3%,0%,x
Cc1ccc(NC(=O)CCc2c(C)nn(-c3ccc(N4CCCCC4)nn3)c2C)cc1C,12%[9.26 µM],u,u,12µM*,u,x
COc1cccc(-c2nc(CSCC(=O)NCCc3ccc(Cl)cc3)c(C)o2)c1,x,x,x,-16%,x,-41%
Cc1ccccc1Cn1c(NC2CCCC2)nc2c1c(=O)[nH]c(=O)n2C,4%,12%,-6%,-1%,-1%,x
